Source: PubChem (National Center for Advancing Translational Sciences (NCATS))
Rows were chosen to be rich in hits. Some 3.7% of all compounds tested hit in one or more screens of this group.
ATXN2 expr inh: inhibitors of ATXN2 expression | AID 1745845 | HEK-293 ATXN2-luciferase reporter, luminescence, 24 h | 0.72% of 360,000 active | Potency, µM (titrated, usually from 57 µM), for inactives: at the top dose activity change, negative = inhibition, hits mostly inhibitors; also: % is scaled to controls: 0 for no effect and ±100 for the full control effect; nearly all actives have a fitted effect of over 55% in size
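qHTS (up to 57 uM final) was run with 24 h compound exposure of reporter cells at 37 °C. Each well was multiplexed: SteadyGlo luminescence measured ATXN2-luciferase expression after a fluorogenic Gly-Phe-AFC viability readout (25 uM final).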
TGFb SMAD3 inh: TGF-b pathway inhibition; HepG2 CAGA-GFP TGF-b/SMAD3 reporter, GFP fluorescence, 18 h; TGF-beta stimulated, 500 pg/mL final; Potency, µM (series often up to 46.1 µM), without a hit: at the top dose activity, negative = inhibition, actives largely listed as inhibitors; 1.2% of 410,000 active; AID 588855; also: % is scaled to controls: 0 for no effect and ±100 for the full control effect; nearly all actives have a fitted effect of over 65% in size
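Inhibition of TGF-beta-driven CAGA-GFP reporter expression in HEPG2 cells is measured by cellular GFP fluorescence after 18 h stimulation with 500 pg/mL recombinant TGF-beta in 1% FBS medium at 37 degrees C.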
GLP-1R inv ag: inverse agonists of human GLP-1 receptor. HEK293 GLP-1R CRE-luciferase, luminescence, 24 h; GLP-1R form is constitutively active. Potency, µM (series often up to 38.3 µM), without a hit: at the top dose activity change, negative = inhibition, most hits filed as inhibitors. 1.6% of 410,000 active. AID 624417; also: % is scaled to controls: 0 for no effect and ±100 for the full control effect; nearly all actives have a fitted effect of over 55% in size
Target sequence (P43220 whole entry, looked up): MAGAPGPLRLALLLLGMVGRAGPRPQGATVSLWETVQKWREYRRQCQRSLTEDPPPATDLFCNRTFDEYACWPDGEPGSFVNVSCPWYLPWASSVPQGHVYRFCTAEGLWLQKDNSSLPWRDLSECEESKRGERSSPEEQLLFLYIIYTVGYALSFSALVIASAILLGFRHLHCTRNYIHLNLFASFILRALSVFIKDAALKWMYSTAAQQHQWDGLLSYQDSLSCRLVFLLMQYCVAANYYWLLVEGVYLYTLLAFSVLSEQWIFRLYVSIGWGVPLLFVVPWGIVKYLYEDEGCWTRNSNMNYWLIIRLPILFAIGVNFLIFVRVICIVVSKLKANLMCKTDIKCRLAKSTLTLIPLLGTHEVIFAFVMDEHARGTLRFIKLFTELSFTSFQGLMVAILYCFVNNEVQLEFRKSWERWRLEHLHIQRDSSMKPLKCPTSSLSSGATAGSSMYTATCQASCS
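Luminescence readout: a drop in cAMP-driven luciferase signal flags inverse agonism at a constitutively active GLP-1R stably expressed in HEK293. Compound exposure lasted 24 hr at 37 deg C, 5% CO2.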
GLP-1R agonist: agonists of human GLP-1 receptor; HEK293 GLP-1R CRE-luciferase, luminescence, 4-6 h; cells express a hypersensitive GLP-1R form; Potency, µM (highest dose often 45.6 µM), inactives show top-dose activation, actives largely listed as activators; 0.007% of 380,000 active; AID 624172; also: % of control where 0% means no effect
ATXN viability: reduces viability in counter-screen for ATXN expression inhibitors; S2 cells (HEK-293 line with an ATXN2-luciferase reporter) viability, CellTiter-Fluor protease fluorescence, 24 h; Potency, µM (top dose mostly 56.7 µM), hits mostly cytotoxic; 0.49% of 400,000 active; AID 651635; also: nearly all actives have a fitted effect of over 40% in size
HepG2 viability: HepG2 cytotoxicity, counter-screen for TGF-b inhibitors | 0.76% of 410,000 active | AID 588856 | Potency, µM (series often up to 46.1 µM), inactives show top-dose activity change, negative = cytotoxicity, actives largely listed as cytotoxic | HepG2 CAGA-GFP viability, ATP luminescence, 18 h
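HepG2 CAGA-GFP cells (1000/well, DMEM with 1% FBS) received compound, then TGF-beta at 500 pg/mL final, and were incubated 18 hours at 37 degrees C. Viability was read by CellTiter-Glo luminescence. Media-only wells were set as complete cell-killing and DMSO as no toxicity.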
Starred values were filed as active, the others as inactive; i = inactive; ? = inconclusive; / = not tested or not shown. Calls follow the shape of the dose curve; as a rule, active = well fitted curve in the direction sought with a large enough effect; inconclusive = small, poorly fitted or top-dose-only effect, or another doubt; inactive = no such curve, though single readings can be large; an effect the other way counts as inactive or inconclusive. Potency is read from the fitted curve at half-maximal effect.

SMILES | ATXN2 expr inh | TGFb SMAD3 inh | GLP-1R inv ag | GLP-1R agonist | ATXN viability | HepG2 viability
Cc1ccc(C(=O)N2CCc3cc4c(cc3C2C)OCCCO4)cc1 (stereo not drawn) | -24% | ? | 11µM* | -1% | i | -27%
c1ccc(-c2nnnc3ccccc23)cc1 | 1% | ? | 8% | -2% | i | 34%
O=C(Nc1cccc(Cl)c1)C1C2CCC3C(CCC21)C3(Cl)Cl (stereo not drawn) | ? | ? | 5.6µM* | -9% | ? | 2%
O=C(C1CC12CCCC2)N1CCC(CO)(Cc2ccccc2Cl)CC1 (stereo not drawn) | 1% | ? | 10µM* | -2% | i | -31%
OCCN1CCN(CC(O)COc2ccc(C34CC5CC(CC(C5)C3)C4)cc2)CC1 (stereo not drawn) | -27% | ? | ? | -3% | i | 16µM*
O=[N+]([O-])/C=C\c1ccc(N2CCCC2)c(F)c1 | ? | 11µM* | ? | -5% | ? | -35%
NC(=O)C1CCN(CC(=O)Nc2nc(-c3ccccc3)cs2)CC1 | / | 6% | 9% | -3% | i | -5%
CCCCCCn1c(=O)n2n(c1=O)[C@@H]1CN(S(=O)(=O)c3ccc(C)cc3)C[C@]1(O)[C@@H](OC(=O)NC1CC1)C2 | 5% | -1% | ? | 4% | i | 3%
O=C(O)COc1ccccc1/C=N/NC(=O)c1ccc2c(c1)OCCO2 | / | 27% | 0% | 4% | i | 8%
Cc1ccc(S(=O)(=O)NCCc2csc(-c3ccc(Cl)cc3)n2)cc1 | ? | 11µM* | ? | -2% | i | -36%
CCCCCCNC(=O)O[C@H]1Cn2c(=O)ccc(=O)n2[C@@H]2CN(S(=O)(=O)c3ccc(C)cc3)C[C@]12O | 14µM* | ? | ? | -14% | 20µM* | -108%
Cc1ccc(SCc2nc(-c3ccc(C(=O)NCC(C)c4ccccc4)cc3)oc2C)cc1 (stereo not drawn) | -14% | -2% | 4.5µM* | / | i | -32%
CCOc1ccc(NC(=O)Cn2sc3nc(C)cc(C)c3c2=O)cc1 | -14% | 11µM* | 40% | 1% | i | -54%
CCCN1C(=O)C2(c3ccccc31)c1c(oc3ccc(F)cc3c1=O)C(=O)N2CCCOC(C)C (stereo not drawn) | 5% | -9% | 13% | / | i | 1%
Cc1ccc(C)c(NC(=O)C(Sc2nc3ccc(C)cc3[nH]2)c2ccccc2)c1 (stereo not drawn) | -38% | -20% | 3.2µM* | 1% | i | -29%
Cc1ccc(NC(=O)c2ccc([N+](=O)[O-])o2)c(C)c1 | -7% | 13µM* | 7% | -1% | i | -80%
CC(C)CC(CSc1ccc(Br)cc1)N1CCN(CC(C)C)CCC1=O (stereo not drawn) | / | ? | / | / | / | -35%
Cc1ccc(C(=O)CC2(O)C(=O)N(CCc3ccccc3)c3ccc(Br)cc32)o1 (stereo not drawn) | -7% | ? | 7.9µM* | 2% | i | 7%
COc1ccc(C(CCNCc2ccc(OC(C)C)cc2)C(C)C)cc1 (stereo not drawn) | ? | ? | ? | 11% | ? | 22µM*
O=C(COC(=O)Cc1ccccc1F)Nc1cc(S(=O)(=O)N2CCOCC2)ccc1N1CCCC1 | 3% | -14% | 20% | 4% | 1µM* | -35%
Cc1c(N=Nc2c(-c3ccc([N+](=O)[O-])cc3)[nH]n(C(N)=S)c2=O)cccc1[N+](=O)[O-] | ? | 8.9µM* | ? | -1% | ? | -23%
CS[C@H]1SC[C@@H]2C(=O)N(C)[C@H](C(C)C)C(=O)OC[C@H](NC(=O)c3cnc4ccccc4n3)C(=O)N[C@H](C)C(=O)N(C)[C@@H]1C(=O)N(C)[C@H](C(C)C)C(=O)OC[C@H](NC(=O)c1cnc3ccccc3n1)C(=O)N[C@H](C)C(=O)N2C | 0.011µM* | / | / | / | / | /
COc1cc(/C=N/N=C(N)N)ccc1OCc1ccc(Cl)cc1 | ? | ? | ? | -7% | i | 10µM*
CCN1CC(CN(C)Cc2cn(-c3cccc(C)c3)nc2-c2cccc(F)c2)CC1=O (stereo not drawn) | / | ? | 10µM* | ? | i | -72%
Cc1ccccc1C(=O)c1ccc(Nc2ccc(Br)cc2N)cc1Cl | -15% | / | / | / | / | /
SMILES | ATXN2 expr inh | TGFb SMAD3 inh | GLP-1R inv ag | GLP-1R agonist | ATXN viability | HepG2 viability
Cc1cccc2sc(N(CCN(C)C)C(=O)/C=C/c3cccs3)nc12 | -11% | ? | 0% | 3% | i | -45%
CC[C@@H]1C(=O)N(C)c2cnc(Nc3ccc(C(=O)NC4CCN(C)CC4)cc3OC)nc2N1C1CCCC1 | -6% | / | / | / | / | /
CCn1c(=O)c([N+](=O)[O-])c(NCCN(C)C)c2ccccc21 | 4% | -2% | 1% | 6% | ? | 0%
Cc1cc(C)c2cc(C(=O)N3CCc4ccccc4C3)[nH]c2c1 | -4% | -6% | ? | 27% | i | -45%
CC(C)C[C@@H]1NC(=O)[C@H](Cc2ccccc2)N(C)C(=O)[C@H](C)NC(=O)c2ccccc2NC(=O)[C@H](Cc2ccc(O)cc2)N(C)C1=O | ? | -9% | 10µM* | -4% | i | -19%
CC(C)(O)C(=O)NNC(=S)Nc1cccc(C(F)(F)F)c1 | -12% | 6% | -2% | 2% | i | 0%
C=C1C=C(C(F)F)n2ncc(C(=O)Nc3ccc(Br)cc3C(F)(F)F)c2N1 | / | 3% | / | / | / | -10%
CCOc1ccccc1NC(c1nnc(-c2ccccc2)o1)c1ccc(F)cc1Cl (stereo not drawn) | 12% | 0% | ? | / | i | -12%
Cc1cc(C)cc(NC(=O)C2CCCN2S(=O)(=O)c2ccc3nc(-c4ccccc4)[nH]c3c2)c1 (stereo not drawn) | / | ? | ? | / | / | -29%
COc1ccc(NC(=O)c2cccc(F)c2)cc1Cl | 40% | -16% | ? | 6% | i | -4%
CCOc1ccc(N=C/C=C/c2ccccc2)c(O)c1 | / | 14µM* | 31% | 4% | ? | -121%
O=C(NCc1ccccc1)c1cccc(COc2ccc(Cl)cc2)c1 | -12% | -26% | ? | -2% | i | -18%
Cc1ccc(Nc2c(-c3ccc(C)cc3)nc3ccc(C)cn23)cc1 | 14% | 18% | 15% | / | i | 13%
Cc1cccc(NNC(=S)Nc2c(C)cccc2C)c1 | -11% | ? | 3.2µM* | 9% | i | -12%
CCOC(=O)C1=C(N)Oc2cc(O)ccc2C1c1cccnc1 (stereo not drawn) | 7% | -1% | 50% | 2% | i | -19%
COc1cccc(NC(=O)CN(C)S(=O)(=O)/C=C/c2ccccc2)c1 | -2% | -8% | ? | 10% | i | -4%
Cc1ccc(C)c(SCC(=O)NC(=O)NC2CCCC2)c1 | -10% | -1% | 11µM* | -4% | i | -4%
